Screens from PubChem BioAssay.
The list is not random: actives were taken first. Their share in the collection is about 2.3%.
CCT modulator = changes cytosolic chaperonin activity; purified chaperonin ATPase assay, HTRF ADP detection, 30 min; activity change, % (test concentration not listed), hits read low; hit rate 0.3% among 360,000; AID 651819; in the data active = activity change below about -30%; also: % is scaled to controls: 0 for no effect and ±100 for the full control effect
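Nucleotide hydrolysis assay: TRiC at 20–40 nM final (set by batch activity) with 10 uM ATP, 30 min at 37 °C, in presence of 76 uM compound. Detection by competitive ADP HTRF, 30 min ambient.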
Abeta yeast res = restores growth of yeast expressing A-beta42 peptide; yeast expressing A-beta42, growth rescue, OD600, 48 h; response scale: 0% DMSO, 100% iron-clioquinol control; Potency, µM (doses to about 46.1 µM), actives largely listed as activators; hit rate 0.063% among 410,000; AID 1347071; also: potency is read from the fitted curve at half-maximal effect; nearly all actives have a fitted effect of over 55% in size
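Yeast growth medium received pinned compounds, then yeast cells expressing toxic A-beta were added; plates incubated at 30 C for 48 hr. Growth read as absorbance at 600 nm, normalized to DMSO and equimolar FeCl3 plus clioquinol controls.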
TDP-43 yeast inh = TDP-43 toxicity inhibition in yeast | TDP-43 expressing yeast growth rescue, BacTiter-Glo, 24 h | Potency, µM (top dose mostly 46.1 µM), for the others: at the top dose growth rescue (activation), usual class: activators | hit rate 1.8% among 410,000 | AID 652104; also: potency is read from the fitted curve at half-maximal effect; % of control where 0% means no effect; nearly all actives have a fitted effect of over 50% in size
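Growth rescue of TDP-43-toxic yeast measured as ATP luminescence (BacTiter-Glo). Cells grown to mid-log in raffinose, induced in galactose at OD600=0.02, exposed to compound 24 hr at 30 deg C.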
FUS yeast rescue = FUS proteinopathy suppression in yeast | hit rate 0.24% among 390,000 | AID 1347120 | Potency, µM (highest dose often 76.6 µM), actives largely listed as activators | S. cerevisiae FUS-expressing, growth rescue, OD600, 24 h;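 also: potency is read from the fitted curve at half-maximal effect; plate controls were DMSO vehicle for no effect and reference control for full effect; nearly all actives have a fitted effect of over 55% in size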
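S. cerevisiae expressing FUS from galactose induction served as the toxicity model. Growth after 24hr at 30C, read as absorbance at 600 nm, indicates suppression of toxicity; compounds dosed at several concentrations.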
MmCpn inh = M. maripaludis TRiC chaperonin inhibition; purified Mm-Cpn ATPase, ADP Transcreener TR-FRET; hit rate 0.031% among 330,000; Potency, µM (series often up to 76.9 µM), for inactives: top-dose activity, negative = inhibition, actives largely listed as inhibitors; also: potency is read from the fitted curve at half-maximal effect; % is scaled to controls: 0 for no effect and ±100 for the full control effect; nearly all actives have a fitted effect of over 80% in size
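Inhibition of chaperonin ATP hydrolysis is measured as reduced ADP production, detected by competitive TR-FRET in which signal falls with ADP. Final enzyme 25 nM and ATP 10 uM, reacted 30 min at 37°C.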
aSyn yeast inh = alpha-synuclein toxicity inhibition in yeast | Yeast expressing alpha-synuclein, growth rescue, BacTiter-Glo, 24 h | Potency, µM (titrated, usually from 46.1 µM), for inactives: at the top dose growth rescue (activation), most hits filed as activators | hit rate 0.14% among 370,000 | AID 652106; also: potency is read from the fitted curve at half-maximal effect; % of control where 0% means no effect; nearly all actives have a fitted effect of over 65% in size
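Galactose-induced alpha-syn yeast (OD600=0.02, raffinose-pregrown) + pinned cpd, 24 hr, 30 deg C; growth by BacTiter-Glo luminescence. Growth restoration scores as activation.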
Starred values were filed as active, the others as inactive; i = inactive; ? = inconclusive; . = no result given; [ ] = another dose, or the depositor's remark. Unless noted, calls follow the shape of the dose curve; as a rule, active = well fitted curve in the direction sought with a large enough effect; inconclusive = small, poorly fitted or top-dose-only effect, or another doubt; inactive = no such curve, though single readings can be large; an effect the other way counts as inactive or inconclusive.

SMILES | CCT modulator | Abeta yeast res | TDP-43 yeast inh | FUS yeast rescue | MmCpn inh | aSyn yeast inh
CC(C)n1nc(C(=O)NC2CCCCCC2)c2ccccc2c1=O | -2 | i | 22µM* | i | 1% | 0%
COc1cc(C=Nn2c(-c3cc(-c4ccccc4)n[nH]3)n[nH]c2=S)ccc1OC(C)=O | . | . | . | i | . | .
Cc1cc(=O)n(CC(=O)Nc2ccc(Cl)c(Cl)c2)c(-n2nc(C)cc2C)n1 | . | i | 13µM* | ? | . | .
Cc1ccc2c(c1)CCCN2C(=O)c1cnn2c1NC(=C1CC1)C=C2C(F)F | . | . | . | . | . | -1%
COCCNC(=O)CSc1nc(-c2ccccc2)c(-c2ccccc2)o1 | -3 | i | -11% | i | -3% | -6%
Cc1ccc(-c2nc(C(=O)NCc3ccccc3Cl)c3n2CCCCC3)cc1 | . | i | 35µM* | ? | . | 12%
CC(=O)Nc1ccc(/C=C2\C=Cc3ccccc32)cc1 | . | . | . | . | . | -32%
CC(C)(C)c1ccc(-n2nc(C#N)c(Cl)cc2=O)cc1 | 0 | i | 3.5µM* | i | -9% | -1%
Cc1ccccc1NC(=O)c1ccc(F)c(S(=O)(=O)NCC2CCCO2)c1 (configuration not stated) | -1 | i | 6% | i | 1% | 5%
CCOc1ccc(C(=O)NCC(=O)OCc2c(F)cccc2Cl)cc1OCC | -1 | i | -9% | i | -8% | 0%
Cc1ccc(Cc2c(-c3ccccc3)nc3ccc(Br)cn23)cc1 | -29 | i | 22µM* | i | . | 18%
COc1ccc(NC(=O)CCCCCN2C(=O)c3cccc([N+](=O)[O-])c3C2=O)c(OC)c1 | -39* | i | 22% | i | -2% | 2%
CCCN1CNc2c(c(=O)[nH]c(=S)n2CCc2cccc(C)c2)C1 | . | . | . | . | . | 2%
Cc1ccc(S(=O)(=O)NC(=O)NN2CC3CCCC3C2)cc1 (configuration not stated) | -44* | i | 0% | i | 0% | 3%
O=C(NCc1ccco1)OC1CCC12CCC(c1ccccc1)CC2 (configuration not stated) | . | . | . | i | . | .
C[C@H]1[C@H](c2ccccc2)C[C@@H](C(=O)O)C1(C)C | 1 | i | 14µM* | i | 2% | -5%
C=CCNC(=S)N/N=C/c1cn(C)c2ccccc12 | 0 | ? | 20µM* | i | 1% | -11%
Cc1occc1C(=O)N=Nc1c(O)n(C)c2ccccc12 | 1 | i | -4% | . | -1% | -6%
COCC(=O)Nc1nc2ccccc2s1 | 1 | i | -11% | i | . | -3%
Fc1ccc(-c2csc(-c3ccncc3)n2)cc1 | -2 | i | 13µM* | i | 3% | 3%
O=C(CSc1nnc(-c2ccccn2)o1)Nc1ccc(F)cc1 | -1 | i | 17% | i | -1% | -5%
O=C(NCCNc1ccc([N+](=O)[O-])cc1C(F)(F)F)c1ccccc1F | -1 | i | 20µM* | i | 1% | 15%
CC(=O)c1ccc(N/N=C(/C(N)=O)C2=NC(C)(C)Cc3ccccc32)cc1 | -6 | i | 15% | i | 0% | 0%
CCc1ccc(C2=NN(c3ccc(S(N)(=O)=O)cc3)C(c3ccc(F)cc3)C2)cc1 (configuration not stated) | 0 | ? | 14µM* | . | -1% | 14%
CCOc1cccc(NC(=O)C2CC(=O)N(C)C(=Nc3ccccc3)S2)c1 (configuration not stated) | -10 | ? | ? | i | -8% | 20µM*
SMILES | CCT modulator | Abeta yeast res | TDP-43 yeast inh | FUS yeast rescue | MmCpn inh | aSyn yeast inh
C=CCn1c(Cc2cccs2)nnc1SCC(=O)Nc1ccc(C)cc1 | . | . | . | i | . | .
COc1cccc(Nc2nnc(SCC3CCCCO3)s2)c1 (configuration not stated) | 0 | i | 10µM* | i | 2% | 0%
N/C(=N\OC(=O)c1ccc(Cl)cc1Cl)c1ccccc1 | 1 | i | -15% | i | 0% | -45%
CCSc1nnc(NC(=O)c2ccccc2)s1 | -2 | i | 19% | i | 0% | 1%
CC(=O)c1cccc(NC(=O)C2C3C=CC(C4CC34)C2C(=O)O)c1 (configuration not stated) | -9 | ? | 22µM* | i | 1% | 1%
C=C1C=C(C(F)(F)F)n2ncc(C(=O)NCc3ccc(F)cc3)c2N1 | . | . | . | . | . | -6%
COc1cc(C(C(=O)NC2CCCCC2)N(C(=O)Cc2c[nH]c3ccccc23)c2ccccc2C)cc(OC)c1OC (configuration not stated) | 3 | i | 14% | 22µM* | -1% | 4%
CN(Cc1ccc(Cl)cc1)C(=O)c1ccccc1SCC(=O)N1CCCC1 | -50* | i | -11% | i | 1% | -4%
O=C(Nc1ccc(Br)cc1Cl)c1ccc(OCC2CCCO2)cc1 (configuration not stated) | 2 | i | 18µM* | i | 0% | 0%
CCC[C@H]1[C@@H](OC(=O)NCc2ccco2)CC[C@@]23CCCN2C(=O)CCC[C@@H]13 | . | . | . | i | . | .
CNc1oc(-c2cccs2)nc1C#N | 0 | i | -5% | . | -9% | -5%
O=C(Nc1ccc(F)cc1)OC1CC2CC1[C@H]1CCCCN1[C@H]2Cc1ccccc1 (some centres not stated) | . | . | . | i | . | .
O=c1c2c(-c3cccs3)csc2ncn1-c1ccc(Br)cc1 | 0 | i | ? | ? | -13% | -4%
COc1ccc(C(C(=O)N(C)C2CCCC2)N(Cc2ccc(F)cc2)C(=O)c2ncn[nH]2)cc1OC (configuration not stated) | . | . | . | i | . | .
COC1=C[C@H](C(=O)NCc2ccc(OC)cc2)C(C)C(c2ccccc2)CC1=O (some centres not stated) | . | . | . | i | . | .
S=c1[nH]nc(-c2cc3c(s2)-c2ccccc2CC3)o1 | -10 | i | 14µM* | i | -15% | -7%
CCOC(=O)[C@@]12CCC3=C1N(CCC3)C(=O)[C@H](CC(=O)NCc1ccc(OC)c(OC)c1)C2 | . | . | . | i | . | .
Cc1cccc(CCNC(=O)C2CCC(CNS(=O)(=O)c3c(C)cc(C)cc3C)CC2)c1 (configuration not stated) | . | i | -18% | i | . | .
O=C(c1cc(C2CC2)nn1-c1ccccc1)N1CCN(c2ccccc2O)CC1 | -2 | i | 18µM* | ? | -2% | 6%
Cc1nc2sc(C(N)=O)c(N)c2c(-c2ccc(Br)cc2)c1C(=O)Nc1ccc(Cl)cc1 | . | i | 22µM* | ? | . | .
CCC[C@H]1[C@@H](NC(=O)c2ccc(Cl)cc2)CC[C@@]23CCCN2C(=O)CCC[C@@H]13 | . | . | . | i | . | .
Cc1ccc2nc(-c3ccc(NS(=O)(=O)c4ccccc4)cc3)sc2c1 | -2 | i | 11% | i | -7% | 7%
CCOC(=O)Cc1ccc(NC(=O)NC(C)c2c(-n3cccc3)sc(C)c2C)cc1 (configuration not stated) | . | i | 12% | i | . | .
COC(=O)C1CCN(CCCOc2ccc(CN3CCN(c4ccc([N+](=O)[O-])cc4)CC3)cc2)CC1 | 0 | i | -3% | i | 3% | 0%
S=C(NCCc1cccc(Cl)c1)NC1CCCCC1 | 2 | 7.1µM* | 4% | i | -1% | 2%
CC(=O)c1c(C)n(-c2cccc(Cl)c2)c2ccc(OC(=O)c3ccccc3)cc12 | . | i | -1% | i | . | .
COc1cc(OC)nc(-n2ncc(OC)c(Br)c2=O)n1 | 0 | i | 5% | . | -2% | -5%
